High-throughput results from PubChem.
Shown are actives, neighbours in structure and some others; about 4.2% of the full set was active somewhere.
TIM10 inh – TIM10 yeast growth inhibition. S. cerevisiae TIM10 strain growth, BacTiter-Glo luminescence, 24 h. inhibition, % at 10 µM. AID 463195. actives 1.4% (n = 330,000);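 active = inhibition of 40% or more at the single tested concentration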;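 also: wild-type TIM10 isogenic control strain grown at permissive 25 °C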
NALP3 yeast inh – NALP3 inhibition in yeast; Yeast reconstituted NLRP3/ASC/caspase-1, beta-gal luminescence, 24 h; inhibition, % at 10 µM; actives 0.39% (n = 330,000);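 active = inhibition of 50% or more; inactive = inhibition below 50%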;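 also: plate controls were induced DMSO wells for no effect and uninduced yeast grown without galactose for full effect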
tim23-1 inh – tim23-1 yeast growth inhibition; S. cerevisiae tim23-1 growth, BacTiter-Glo luminescence, 24 h; actives 1.3% (n = 330,000); inhibition, % at 20 µM;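 active = growth inhibition of the mutant yeast at or above 50%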;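 also: temperature-sensitive mutant grown at 25 °C; plate controls were DMSO-treated mutant yeast for no effect and medium wells lacking yeast for full effect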
V-ATPase pHluor – regulators of yeast V-ATPase proton transport. S. cerevisiae, pHLuorin cytosolic pH fluorescence. response, % at 10 µM. actives 0.37% (n = 350,000); in the data active = response mostly above about 7.3%, no sharp cut-off; inactive = mostly below about 5.4%; also: actives read high
tim10-1 inh – growth inhibitors of tim10-1 mutant yeast; inhibition, % at 20 µM; S. cerevisiae tim10-1 ts strain growth, BacTiter-Glo, 24 h; actives 2.2% (n = 330,000);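 active = inhibition of at least 40%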;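 also: mutant grown at 25 °C; 0% = DMSO wells with yeast and 100% = wells holding no yeast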
NALP1 yeast inh – NALP1 inhibition; S. cerevisiae NALP1/ASC/caspase-1 growth, X-gal OD620, 72 h; inhibition, % at 10 µM; actives 0.61% (n = 280,000); AID 2071; in the data active = inhibition mostly above about 24%, no sharp cut-off; inactive = mostly below about 32%
tim23-1 conf – confirmation of tim23-1 mutant yeast growth inhibitors; actives 83% (n = 4,400); S. cerevisiae tim23-1 growth, BacTiter-Glo luminescence, 24 h; shares compounds with tim23-1 inh; inhibition, % at 20 µM;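 active = inhibition above about 39% in either of two replicate wells at 20 µM, limit read from the data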;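 also: temperature-sensitive tim23-1 mutant grown at 25 °C; 0% = DMSO wells with yeast and 100% = medium wells without yeast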
* marks the source's active call; other numbers are inactive results; x = not tested or not shown.

SMILES	TIM10 inh	NALP3 yeast inh	tim23-1 inh	V-ATPase pHluor	tim10-1 inh	NALP1 yeast inh	tim23-1 conf
Cc1cc(NC2CCCC2)n2ncc(-c3ccccc3)c2n1	22	15	50*	-1	37	30	18
COc1ccc(C(=O)Nc2ccc(Nc3ccccc3)cc2)cc1[N+](=O)[O-]	0	30	52*	-2	21	-12	38
c1csc(CSc2nnc3sc4ccccc4n23)c1	14	16	54*	2	39	20	50*
CN(C)CCn1c(=O)n(Cc2ccccc2)c(=O)c2c3c(sc21)CCCCC3	17	21	19	-3	35	17	x
C[C@@H]1C=CC(=O)O[C@@H]1c1ccc(C(F)(F)F)cc1	29	-8	57*	x	39	6	37
Cc1[nH]cnc1CSCc1ccc(Cl)cc1	3	-1	-7	-1	7	33	x
CCOC(=O)C1C(C(=O)OC)=C(c2ccc(OC)cc2)c2ccccc2N1S(=O)(=O)C(F)(F)F (configuration not stated)	-4	x	46	-1	16	x	x
COC(=O)/C=C/c1cccc([C@H]2[C@@H]3C=CC[C@@H](C)[C@@H]3C(=O)N2Cc2ccccc2)c1	11	x	51*	1	24	x	34
Cc1cc(C)c(NC(=S)N(CCN(C)C)Cc2cccs2)c(C)c1	12	5	14	-1	15	4	x
Cc1c(O)cc2c(c1O)C(=O)CC(c1ccccc1)O2 (configuration not stated)	31	0	51*	1	38	1	48*
CCOc1nc2ccccc2cc1C=O	13	17	72*	4	-19	8	59*
CCSc1ccc([C@@H]2[C@H]3C(=O)N(CC)C(=O)[C@H]3[C@]3(C(=O)OC)CCCCN23)cc1	19	21	81*	1	27	x	45*
O=C(NC(=S)Nc1cccc(Cl)c1N1CCCCC1)c1ccco1	34	-2	51*	-2	38	4	29
CC1Cc2cc(C(=O)O)ccc2O1 (configuration not stated)	-18	-14	15	1	5	10	x
CCOc1ccc(NC(=O)[C@@H]2CCCN2C(=O)c2cccs2)cc1S(=O)(=O)N1CCOCC1	3	-4	17	-3	12	x	x
O=C(NCCCN1CCOCC1)c1cc(-c2ccc(Br)cc2)nc2ccccc12	5	11	18	-3	13	x	x
O=C(c1ccccc1)c1ccccc1	-3	-1	x	0	1	x	x
COc1ccccc1Nc1ccc([N+](=O)[O-])cc1N	27	31	55*	-2	36	26	41*
C[C@@H]1CC=C[C@@H]2[C@H]1C(=O)N(Cc1ccccc1)[C@H]2c1ccccc1Br	15	x	52*	5	22	x	34
S=c1[nH]nc(C2CCCCC2)n1/N=C/c1ccccc1	23	21	67*	2	32	5	40*
Cc1ccccc1CN1CCN(CC(=O)NCc2ccccc2)CC1	-4	15	-21	3	-14	6	x
CC1CCCC(NS(=O)(=O)c2cc(Br)cnc2N)C1C (configuration not stated)	28	9	55*	0	38	29	45*
CCN(CC)c1ccc2c(C)cc(=O)oc2c1	-11	24	31	1	4	x	x
O=C1CNC(=O)/C1=C\c1ccc(O)cc1	6	14	5	2	15	9	x
Clc1nssc1=Nc1nncs1	8	7	52*	3	32	x	76*
SMILES	TIM10 inh	NALP3 yeast inh	tim23-1 inh	V-ATPase pHluor	tim10-1 inh	NALP1 yeast inh	tim23-1 conf
Cc1ccc(C(=O)O/N=C(\N)c2ccccn2)c(Cl)c1	33	35	51*	4	36	17	54*
Cc1cc2cc(C(c3nnnn3C(C)(C)C)N(Cc3ccco3)CC3CCCO3)c(=O)[nH]c2cc1C (configuration not stated)	14	-7	30	0	33	5	x
O=S(=O)(CCN1CCN(c2ccccc2O)CC1)c1cc(Cl)ccc1Cl	26	2	50*	3	39	x	23
CCOC(=O)c1c(NS(C)(=O)=O)sc2c1CCC(C)C2 (configuration not stated)	3	-4	57*	6	39	10	40*
C#CCOCCOCCOCCNc1nc(N2CCN(C(=O)[C@H]([C@@H](C)CC)n3cc(CCC(=O)O)nn3)CC2)nc(N2CCN(C(=O)[C@H](CCCCN)n3cc(CC(C)O)nn3)CC2)n1 (some centres not stated)	x	x	x	6	x	x	x
C=CCNC(=S)N/N=C(\C)c1ccccn1	-16	21	61*	6	9	78*	51*
O=C(Nc1ccc(N2CCOCC2)cc1)C1CCN(S(=O)(=O)c2ccc3c(c2)OCCO3)CC1	14	3	3	0	2	19	x
O=C(c1ccc2ccccc2n1)N1CCN(c2ccccc2)CC1	0	24	23	2	19	43	x
O=C(Cc1cnc2ncnn2c1)N1CCc2c([nH]c3ccccc23)C1c1ccccn1 (configuration not stated)	-11	13	59*	12	-3	17	3
Cc1cccc(CSc2nc3c(cc2C#N)CCC3)c1	-12	-5	-6	0	20	24	x
CCCC(CCC)c1nnc(NC(=O)c2ccco2)s1	32	14	62*	-1	39	15	64*
CCn1c(/C=C2\C(=O)N(C(C)C)c3ccccc32)nc2ccccc2c1=O	39	13	56*	9	31	3	42*
O=C(Cn1ccc(C(F)(F)F)n1)N=Nc1c(O)[nH]c2ccccc12	24	8	11	17	15	5	x
O=C(c1cccc(Cl)c1)N1CCN(c2ccc(N3CCOCC3)nn2)CC1	-6	-5	-15	4	-15	x	x
Nc1ncnc2c1ncn2[C@@H]1O[C@H](CO)C[C@@H]1O	-2	44	56*	x	37	25	59*
NC(=O)CC(NC(=O)c1cccc(Br)c1)c1ccc(NCC2CC2)c([N+](=O)[O-])c1 (configuration not stated)	-6	15	13	0	-6	15	x
COc1ccc(S(=O)(=O)NCC(c2ccc(F)cc2)N2CCOCC2)cc1Br (configuration not stated)	16	19	1	-3	20	x	x
Cc1cccc(NC(=S)NNC(=O)c2ccc3c(c2)OCO3)c1	8	5	23	3	16	23	x
COc1cc(CNCCCN2CCOCC2)cc(Br)c1OCc1ccc(Cl)cc1	-2	28	-116	0	-25	10	x
CCSc1nnc(NC(=O)c2nn(C(C)C)c(=O)c3ccccc23)s1	23	-16	57*	1	32	29	37*
CC1CCCC(NC(=S)NC(=O)c2cncc(Br)c2)C1C (configuration not stated)	29	12	-56	-2	14	10	x
Cc1ccccc1C(=O)NNC(=O)C1CCN(c2ncccn2)CC1	-16	-6	4	4	-21	32	x
